Compounds with a hit are over-represented: about 2% of the library has one in this group of screens.
A3G deaminase: APOBEC3G DNA deaminase inhibitors, primary screen, biochemical, fluorescence, single-stranded DNA substrate, uHTS. recombinant A3G, ssDNA deamination FAM/TAMRA fluorescence. inhibition, % at 20 µM. 330,000 tested, 0.28% active;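 active means inhibition of at least 40% at 20 µM, with no more than 30% in the related APOBEC3A deaminase screen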;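 further: plate controls were DMSO wells with A3G for no effect and wells lacking A3G enzyme for full effect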
Target sequence (Q9HC16 whole entry, looked up): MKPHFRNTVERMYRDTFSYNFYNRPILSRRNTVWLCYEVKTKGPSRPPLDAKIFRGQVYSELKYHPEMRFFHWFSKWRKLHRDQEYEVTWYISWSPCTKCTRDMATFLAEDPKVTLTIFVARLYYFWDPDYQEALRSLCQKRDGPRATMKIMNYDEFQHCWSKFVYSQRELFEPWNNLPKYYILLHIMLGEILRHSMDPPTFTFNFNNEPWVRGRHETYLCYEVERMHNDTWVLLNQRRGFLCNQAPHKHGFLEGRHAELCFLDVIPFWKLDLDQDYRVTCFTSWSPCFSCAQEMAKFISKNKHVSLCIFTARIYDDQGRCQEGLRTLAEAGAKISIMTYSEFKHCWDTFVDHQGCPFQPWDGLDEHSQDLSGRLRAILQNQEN
HGIII-sPLA2 inh: human group III sPLA2 inhibitors, primary screen, biochemical, QFRET, BODIPY PC-A2 liposome substrate; inhibition, % at 12.2 µM; QFRET BODIPY PC-A2 liposome hydrolysis, fluorescence; AID 743126, 2013; Group 3 secretory phospholipase A2 (Homo sapiens), Q9NZ20; 370,000 tested, 0.56% active;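 active means inhibition above mean plus 3 SD of compounds lying within the high and low control bounds, cut at about 19% in these data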;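 further: 0% = median of test compound wells and 100% = no enzyme DMSO wells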
NALP1 inh: NALP1 inflammasome inhibitors in reconstituted yeast, colorimetric, S. cerevisiae, triplicate retest | S. cerevisiae NALP1/ASC/caspase-1 growth, X-gal OD620, 72 h | inhibition, % at 10 µM | 280,000 tested, 0.61% active | AID 2071, 2009; in the data active means inhibition mostly above about 24%, no sharp cut-off; inactive means mostly below about 32%
A3A deaminase: APOBEC3A ssDNA deaminase inhibitors, primary screen, selectivity assay for APOBEC3G inhibitor project, biochemical, FAM/TAMRA oligo cleavage fluorescence | DNA dC->dU-editing enzyme APOBEC-3A (Homo sapiens), P31941 | recombinant A3A, FAM/TAMRA ssDNA deamination fluorescence | inhibition, % at 20 µM | 330,000 tested, 0.41% active | AID 493011, 2011;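 active means at least 40% inhibition at 20 µM here, with at most 30% in a related deaminase screen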;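 further: plate controls were A3A with DMSO for no effect and wells lacking A3A enzyme for full effect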
Target sequence (P31941 whole entry, looked up): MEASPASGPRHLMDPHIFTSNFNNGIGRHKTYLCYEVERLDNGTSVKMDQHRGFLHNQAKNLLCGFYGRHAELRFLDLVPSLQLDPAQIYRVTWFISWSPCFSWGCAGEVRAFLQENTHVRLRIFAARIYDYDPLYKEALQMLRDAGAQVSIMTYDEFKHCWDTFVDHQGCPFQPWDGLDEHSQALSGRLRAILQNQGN
Fh CTSL1 inh: Fasciola hepatica cathepsin L1 inhibitors, primary screen, counter-screen for PFM18AAP inhibitor project, biochemical, QFRET, fluorogenic peptide substrate; recombinant F. hepatica cathepsin L1, Z-Leu-Arg-MCA fluorescence; inhibition, % at 5.96 µM; 300,000 tested, 0.49% active;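 active means inhibition above the mean of all tested compounds plus 3 SD, set per screening campaign, cut at about 17% in these data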;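 further: 0% = plate median of test compound wells and 100% = 1 µM Z-Phe-Ala-diazomethylketone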
APOBEC3A confirm: APOBEC3A deaminase inhibitors, retest, confirmation, selectivity assay for APOBEC3G inhibitor project, biochemical, single concentration, fluorescence readout. shares compounds with A3A deaminase. recombinant A3A, ssDNA deaminase UDG fluorescence assay. inhibition, % at 20 µM. 1,400 tested, 63% active. AID 493151, 2011;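 active means inhibition reaching a set limit, 80% of the first screen's cutoff, at 20 µM in any replicate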;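 further: plate controls were DMSO wells with A3A for no effect and wells lacking A3A enzyme for full effect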
UDG A3A counter: E. coli UDG inhibitors, confirmation, counter-screen for APOBEC3A inhibitor project, biochemical, single concentration, fluorescence, FAM/TAMRA oligo; shares compounds with A3A deaminase; UDG counterscreen, FAM/TAMRA uracil oligo fluorescence; inhibition, % at 20 µM; 1,000 tested, under 10 active; AID 504714, 2011; call rule not given here
* hit, by the source's call.

Screening O=Cc1ccc([B-](F)(F)F)o1 returned HGIII-sPLA2 inh 1.6.
Screening COC(=O)c1cc(-c2cccc(C#N)c2)c(=O)n2c1CCC2 returned HGIII-sPLA2 inh 15.7.
Screening CCCN(CC(=O)Nc1ccc(F)c(F)c1F)C(=O)C1=COCCO1 returned A3G deaminase 15.0, HGIII-sPLA2 inh 6.0, A3A deaminase 50.7*, Fh CTSL1 inh 5.0 and APOBEC3A confirm 4.5.
`CCOc1ccc(OCCCC(=O)N2CCN(S(=O)(=O)c3ccc(Cl)cc3)CC2)cc1` gave A3G deaminase 15.3, HGIII-sPLA2 inh 3.2, A3A deaminase 70.4*, Fh CTSL1 inh 0.6, APOBEC3A confirm 76.6* and UDG A3A counter -1.9.
`C[n+]1ccccc1Nc1cc([N+](=O)[O-])ccc1N` gave A3G deaminase 18.9, HGIII-sPLA2 inh 7.7, NALP1 inh 0.2, A3A deaminase 63.4*, Fh CTSL1 inh -1.5, APOBEC3A confirm 70.2* and UDG A3A counter -0.8.
Screening COc1cc(OC)cc(C(=O)OCC(=O)Nc2cccc(S(=O)(=O)NC3=NCCCCC3)c2)c1 returned A3G deaminase -1.1, HGIII-sPLA2 inh -9.3, A3A deaminase 88.4*, APOBEC3A confirm -4.1 and UDG A3A counter 2.1.
Screening O=C(Nc1nc2ccccc2s1)C1CCN(S(=O)(=O)c2cc([N+](=O)[O-])ccc2Cl)CC1 returned A3G deaminase 21.9, HGIII-sPLA2 inh -0.3, A3A deaminase 80.2*, Fh CTSL1 inh 2.1 and APOBEC3A confirm 39.8*.
Screening Cc1ccsc1/C=N/n1c(C2CCCCC2)n[nH]c1=S returned A3G deaminase -2.7, HGIII-sPLA2 inh 7.9, NALP1 inh 11.7, A3A deaminase -5.2 and Fh CTSL1 inh 0.1.
`COc1ccc(CN2C[C@@]3(O)CC[C@@H](O)[C@@H](OC)[C@@H]3[C@@]2(C)[C@H](O)CC=C(C)C)cc1` gave HGIII-sPLA2 inh 3.5.
`Cn1c(Cc2ccccc2)nnc1SCCC(=O)Nc1ccccc1` gave A3G deaminase 15.8, HGIII-sPLA2 inh -0.4, NALP1 inh 6.7, A3A deaminase 68.8*, Fh CTSL1 inh -2.9, APOBEC3A confirm 74.4* and UDG A3A counter -4.2.
`COc1ccc(CCN(Cc2cccs2)S(=O)(=O)c2ccc(C)c(C)c2)cc1OC` gave HGIII-sPLA2 inh -19.0.
`O=C(CSc1nnnn1-c1ccccc1)Nc1ccc(N2CCOCC2)c(Cl)c1` gave A3G deaminase 14.6, HGIII-sPLA2 inh -5.1, NALP1 inh 17.9, A3A deaminase 63.6*, Fh CTSL1 inh -0.3, APOBEC3A confirm 54.9* and UDG A3A counter -2.0.
CC(=O)Nc1cc(-c2ccccc2)ccc1O was read as A3G deaminase 16.4, HGIII-sPLA2 inh -3.6, NALP1 inh 13.4, A3A deaminase 46.6*, Fh CTSL1 inh -4.3, APOBEC3A confirm 60.1* and UDG A3A counter -2.9.
`N#Cc1cccc(NC(=O)Cn2c3[n+](c4ccc(C(F)(F)F)cc42)CCCCC3)c1` gave A3G deaminase 28.3, HGIII-sPLA2 inh 0.2, NALP1 inh 20.7, A3A deaminase 41.7*, Fh CTSL1 inh -3.1, APOBEC3A confirm 59.8* and UDG A3A counter -2.6.
Screening COc1ccc(N=Nc2[nH]c3ccc(C)cc3c2O)cc1 returned A3G deaminase 21.1, HGIII-sPLA2 inh 13.6, NALP1 inh -4.6, A3A deaminase 75.0*, Fh CTSL1 inh 3.1, APOBEC3A confirm 52.4* and UDG A3A counter 0.0.
Screening CCN(Cc1ccc(OC)c(F)c1)C(=O)C1CCCO1 (centres undefined) returned A3G deaminase 5.2, HGIII-sPLA2 inh 8.9, NALP1 inh 1.1, A3A deaminase 55.6*, Fh CTSL1 inh -1.7, APOBEC3A confirm 32.0* and UDG A3A counter -2.8.
COC(=O)c1ccc(NC(=O)CSc2ccccn2)cc1 was read as A3G deaminase 3.9, HGIII-sPLA2 inh -1.2, NALP1 inh 0.4, A3A deaminase 54.7*, Fh CTSL1 inh -2.7 and APOBEC3A confirm 6.0.
`Cc1cc(N)n(-c2ncnc3scc(-c4ccc(Cl)cc4)c23)n1` gave A3G deaminase -0.4, HGIII-sPLA2 inh 0.4, NALP1 inh 6.8, A3A deaminase 2.6 and Fh CTSL1 inh 2.8.
For Cn1c(SCC(=O)NCc2ccccc2)nnc1-c1ccc(NC(=O)CCc2ccccc2)cc1 the results were A3G deaminase 14.3, HGIII-sPLA2 inh 0.2, NALP1 inh 3.7, A3A deaminase 57.7*, Fh CTSL1 inh 3.7, APOBEC3A confirm 51.2* and UDG A3A counter -1.3.
`CCOc1c(C=C(C#N)C#N)c2ccccc2n1CC` gave A3G deaminase -0.6, HGIII-sPLA2 inh -6.5, NALP1 inh 18.2, A3A deaminase 41.8*, Fh CTSL1 inh 8.2, APOBEC3A confirm -7.3 and UDG A3A counter -3.6.
Screening CCN(CC)C(=O)CC[C@H]1CC[C@]2(CCCN(Cc3nccs3)C2)O1 returned HGIII-sPLA2 inh 12.9.
COc1ccc(-n2c(COc3ccc(Cl)cc3)nnc2SCC(=O)Nc2ccc3c(c2)OCO3)cc1 was read as HGIII-sPLA2 inh -29.1.
`O=C(C[n+]1cccc(/C=N/O)c1)N(Cc1ccccc1)Cc1ccccc1` gave A3G deaminase -3.8, HGIII-sPLA2 inh -32.1, NALP1 inh -7.1, A3A deaminase -1.8 and Fh CTSL1 inh 0.5.
Screening CC(=O)OCC1=C(C(=O)O)N2C(=O)[C@@H](NC(=O)Cc3ccccc3)[C@H]2SC1 returned HGIII-sPLA2 inh -1.7.
For CC(C)C(NC(=O)c1ccccc1F)C(=O)NCc1ccc(F)cc1 (centres undefined) the results were A3G deaminase 2.9, HGIII-sPLA2 inh -4.6, NALP1 inh -1.5, A3A deaminase 40.5*, Fh CTSL1 inh 2.9 and APOBEC3A confirm 13.4.
Cc1cc(/C=C(/C#N)c2nc3ccccc3[nH]2)c(C)n1-c1ccccc1C(=O)O was read as A3G deaminase 13.1, HGIII-sPLA2 inh -1.3, NALP1 inh 3.2, A3A deaminase 29.4 and Fh CTSL1 inh 2.2.

Bioassay records deposited in PubChem by several laboratories.
